HP1b chromo inh – HP1-beta chromodomain-methylated histone interaction inhibition. P83916. AlphaScreen HP1-beta / biotin-H3K9me3 peptide binding. Potency, µM (series often up to 114 µM), for inactives: top-dose activity change, negative = inhibition, most hits filed as inhibitors. actives 0.56% (n = 390,000). AID 540317; note: nearly all actives have a fitted effect of over 70% in size
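Compound inhibition of the preformed complex between 50 nM HP1-beta and 50 nM biotinylated H3K9me3 peptide was read by AlphaScreen. Buffer was PBS pH 7.4 with 0.01% Tween-20. Incubations ran 30 min at room temperature, with 10 ug/mL donor/acceptor beads.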
G9a inh – blocks human histone lysine methyltransferase G9a | actives 8.8% (n = 350,000) | G9a H3K9 monomethylation, AlphaScreen, 2 h | Q96KQ7 | Potency, µM (titrated, usually from 102 µM), without a hit: top-dose activity, negative = inhibition, hits mostly inhibitors | AID 504332; note: % is set by controls: 0 for no effect and ±100 for the full control effect; nearly all actives have a fitted effect of over 75% in size
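Methyltransferase reactions run at room temperature for 2 h (20 nM enzyme, 500 nM biotin-H3K9 peptide, 20 uM SAM) after a 15 min compound preincubation; product detected by AlphaScreen beads and anti-H3K9me1 antibody.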
BAZ2B inh – BAZ2B (human) inhibition; Q9UIF8; AlphaScreen BAZ2B-H3K14Ac peptide displacement; Potency, µM (series often up to 114 µM), for the others: top-dose activity change, negative = inhibition, hits mostly inhibitors; actives 4.4% (n = 360,000); AID 504333; note: % is set by controls: 0 for no effect and ±100 for the full control effect; nearly all actives have a fitted effect of over 60% in size
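BAZ2B (50 nM) with biotin-H3(5-23)K14Ac peptide (50 nM) in PBS pH 7.4, 0.01% Tween-20, preformed 30 min, then compound 30 min at room temperature; top concentration 110uM. AlphaScreen streptavidin donor/nickel chelate acceptor beads (10 ug/mL final), 20 min dark, signal read.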
Sfp inh – inhibitors of Bacillus subtilis Sfp phosphopantetheinyl transferase; Q9F4F7; Biochemical Sfp PPTase activity, qHTS; Potency, µM, inactives show largest response in the series, negative = inhibition, usual class: inhibitors; actives 3.5% (n = 310,000);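 note: the enzyme is Sfp with the accession as filed and its product quenches rhodamine fluorescence; 0% = enzyme reaction without inhibitor and -100% = no enzyme wells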
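With Hepes-Na pH 7.6 buffer containing 10 mM MgCl2, Sfp (15 nM) modified BHQ-2-YbbR (12.5 uM) using rhodamine-CoA (5 uM). Two reads 30 minutes apart at 525/598 nm yielded each well's rate.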
L3MBTL1 inh – inhibitors of human L3MBTL1 | Q9Y468 | AlphaScreen L3MBTL1–H3K9me1 peptide binding | Potency, µM (doses to about 57.1 µM), inactives show at the top dose activity, negative = inhibition, hits mostly inhibitors | actives 0.66% (n = 230,000) | AID 485360; note: % is set by controls: 0 for no effect and ±100 for the full control effect; nearly all actives have a fitted effect of over 60% in size
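First, the protein-peptide complex forms for 30 min at room temperature (L3MBTL1 50 nM, biotinylated H3K9me1 peptide 75 nM). Next, compounds are pin-transferred and incubated 30 min. Finally, AlphaScreen beads are added and read after 30 min.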
JMJD2A Tudor inh – inhibitors of human JMJD2A Tudor domain; AlphaScreen JMJD2A-Tudor / H3K4me3 peptide binding; Potency, µM (top dose mostly 114 µM), for the others: at the top dose activity change, negative = inhibition, usual class: inhibitors; actives 4.4% (n = 390,000); note: % is set by controls: 0 for no effect and ±100 for the full control effect; nearly all actives have a fitted effect of over 50% in size
Target sequence (O75164 whole entry, looked up, the tested form may be a part): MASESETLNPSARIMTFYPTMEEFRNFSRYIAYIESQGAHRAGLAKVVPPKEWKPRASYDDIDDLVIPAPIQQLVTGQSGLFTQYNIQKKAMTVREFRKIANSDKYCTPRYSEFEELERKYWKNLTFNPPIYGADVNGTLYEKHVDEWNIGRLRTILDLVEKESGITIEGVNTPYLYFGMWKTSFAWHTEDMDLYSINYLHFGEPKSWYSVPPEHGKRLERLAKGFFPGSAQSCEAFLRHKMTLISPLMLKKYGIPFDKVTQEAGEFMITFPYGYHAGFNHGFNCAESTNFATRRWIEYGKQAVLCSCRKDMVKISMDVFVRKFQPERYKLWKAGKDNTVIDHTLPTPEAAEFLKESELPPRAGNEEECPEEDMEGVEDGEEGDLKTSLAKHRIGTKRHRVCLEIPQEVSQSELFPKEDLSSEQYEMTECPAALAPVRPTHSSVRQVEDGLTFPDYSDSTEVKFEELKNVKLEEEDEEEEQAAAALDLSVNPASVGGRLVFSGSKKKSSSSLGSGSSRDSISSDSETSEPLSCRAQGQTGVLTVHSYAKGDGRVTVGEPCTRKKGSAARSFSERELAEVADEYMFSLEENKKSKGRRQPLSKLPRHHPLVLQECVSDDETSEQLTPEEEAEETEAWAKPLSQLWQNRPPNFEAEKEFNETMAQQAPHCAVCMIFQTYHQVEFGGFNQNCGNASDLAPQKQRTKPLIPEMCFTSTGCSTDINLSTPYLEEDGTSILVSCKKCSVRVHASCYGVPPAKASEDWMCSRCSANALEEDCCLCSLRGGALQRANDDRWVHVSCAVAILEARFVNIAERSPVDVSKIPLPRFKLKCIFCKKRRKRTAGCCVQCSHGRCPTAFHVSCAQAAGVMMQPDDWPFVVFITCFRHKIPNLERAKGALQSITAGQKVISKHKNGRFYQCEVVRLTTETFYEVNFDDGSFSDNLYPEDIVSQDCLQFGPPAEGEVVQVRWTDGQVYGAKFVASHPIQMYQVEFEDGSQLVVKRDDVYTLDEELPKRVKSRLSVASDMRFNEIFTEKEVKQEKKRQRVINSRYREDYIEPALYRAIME
* marks the source's active call; other numbers are inactive results; ! = not confirmed by another sample; [ ] = remark or other dose. Most compounds without a hit are left out; they make up all but 12% or so of the library. Calls come from the whole dose curve; as a rule, active = well fitted curve in the direction sought with a large enough effect; inconclusive = small, poorly fitted or top-dose-only effect, or another doubt; inactive = no such curve, though single readings can be large; an effect the other way counts as inactive or inconclusive. Potency is the fitted concentration of half-maximal effect.

Results for Cc1ccc(NCCC(=O)c2cccs2)cc1C ?
HP1b chromo inh: inconclusive; G9a inh: 32µM*; BAZ2B inh: inconclusive; Sfp inh: 11%; L3MBTL1 inh: -4%; JMJD2A Tudor inh: 56µM*

Results for CN=C(c1ccc(C)cc1)n1c(=S)nc(-c2ccc(C)cc2)n(C)c1=S ?
HP1b chromo inh: inconclusive; G9a inh: 40µM*; BAZ2B inh: -22%; Sfp inh: -106%; L3MBTL1 inh: -17%; JMJD2A Tudor inh: 7%[11.4 µM]

What do the screens show for `COCCn1c(CCC(=O)Nc2ccc(C)c(Cl)c2)nc2cccnc21`?
HP1b chromo inh: 49%; G9a inh: -3%[59 µM]; BAZ2B inh: 0%; JMJD2A Tudor inh: -2%

Results for COc1ccc(CNC(=O)c2ccc(CN3C(=O)C(C)=C(c4ccc(C)cc4)S3(=O)=O)cc2)cc1 ?
HP1b chromo inh: 3%; G9a inh: -4%[59 µM]; BAZ2B inh: -15%; JMJD2A Tudor inh: -31%

What do the screens show for `COc1ccc(-n2cc(-c3ccccc3)c3c(SC(C)C(C)=O)ncnc32)cc1` (configuration not stated)?
HP1b chromo inh: 44%; G9a inh: 38%[59 µM]; BAZ2B inh: -4%; JMJD2A Tudor inh: -16%

How did N[C@@H](Cc1cnc[nH]1)C(=O)O do in these assays?
G9a inh: 6µM*!; Sfp inh: inconclusive

What do the screens show for `COc1ccccc1NC(=O)N1CCN(c2nnc(C)c3c(C)n(-c4ccccc4)nc23)CC1`?
HP1b chromo inh: 84%; G9a inh: inconclusive; BAZ2B inh: -4%; JMJD2A Tudor inh: -14%

What do the screens show for `COC(=O)C/C=C\[C@@H](C)[C@@H](/C=N\OCC[C@@H]1C=C[C@H](OC(C)=O)[C@H](COC(C)=O)O1)OC`?
Sfp inh: 1µM*

What do the screens show for `C=CCn1c(SC)nnc1-c1cccc([N+](=O)[O-])c1`?
HP1b chromo inh: 33%; G9a inh: 24%[59 µM]; BAZ2B inh: 9%; Sfp inh: 7%; L3MBTL1 inh: 10%; JMJD2A Tudor inh: -11%

What do the screens show for `O=C(O)c1ccc(/C=N/n2c(C3CCCCC3)n[nH]c2=S)cc1`?
HP1b chromo inh: 20%; G9a inh: 10µM*; BAZ2B inh: -14%; Sfp inh: 16%; JMJD2A Tudor inh: 3.5µM*

How did O=C(NCc1ccccc1)C(=O)NCC(c1ccc2c(c1)OCO2)N1CCOCC1 (configuration not stated) do in these assays?
HP1b chromo inh: 17%[57 µM]; G9a inh: 6%[59 µM]; BAZ2B inh: 3%; JMJD2A Tudor inh: -13%

What do the screens show for `COc1ccc(C(=O)NCC(c2ccc3c(c2)OCO3)N2CCN(c3ccc(OC)cc3)CC2)cc1` (configuration not stated)?
HP1b chromo inh: 2%; G9a inh: 6.3µM*; BAZ2B inh: inconclusive; L3MBTL1 inh: -3%; JMJD2A Tudor inh: inconclusive

How did NC(=O)NC(=O)Nc1ccccc1Cl do in these assays?
HP1b chromo inh: 65%; G9a inh: 1%[2.33 µM]; BAZ2B inh: 3%; Sfp inh: -1%; L3MBTL1 inh: 0%; JMJD2A Tudor inh: -7%[57.1 µM]

What do the screens show for `Cc1ccc(-c2cc(C(=O)Nc3ccc(S(=O)(=O)Nc4onc(C)c4C)cc3)c3ccccc3n2)cc1`?
HP1b chromo inh: inconclusive; G9a inh: 45µM*; BAZ2B inh: 50µM*; Sfp inh: 21%; L3MBTL1 inh: -3%; JMJD2A Tudor inh: inconclusive
